Screens (PubChem)
These entries were drawn from the full list.
aSyn UTR act: Activators working through SNCA 5'UTR binding (MLPCN) | activity score, % (tested at 7.5 µM), hits read low | alpha-synuclein 5'UTR reporter, activators screen | 7.1% of 300,000 active; in the data active = activity score below about -60%
Numbers without * were called inactive.

Screening Cc1ccc(C2(C)NC(=O)N(CC(=O)Nc3nc(-c4ccccn4)cs3)C2=O)cc1 (stereo not drawn) returned aSyn UTR act 80.1.
`NNC(=O)c1oc2nc(-c3ccco3)cc(-c3ccco3)c2c1N` gave aSyn UTR act -62.1*.
`Cc1[nH]c2ccccc2c1N=Nc1ccccc1F` gave aSyn UTR act -122.1*.
Screening CCN(CC)c1ccc(C(=O)OCC(=O)Nc2sccc2C#N)cc1 returned aSyn UTR act -176.5*.
O=C(NCCCN1CCCC1=O)C(=O)Nc1cccc(F)c1 was read as aSyn UTR act -107.3*.
Screening O=C(N/N=C/c1ccc2c(c1)OCO2)c1ccc(Br)o1 returned aSyn UTR act -250.0*.
`CCCC(=O)N/C(N)=N/c1nc2ccccc2o1` gave aSyn UTR act -121.5*.
`C#Cc1ccc2c(c1)COc1c3ccccc3nn1-2` gave aSyn UTR act -88.7*.
Screening CCCCNS(=O)(=O)c1ccc(NC(=O)c2cccs2)cc1 returned aSyn UTR act -65.9*.
Screening O=C(/C=C/c1ccccc1)c1ccccn1 returned aSyn UTR act -134.9*.
COCCn1c(C)cc(C(=O)Cn2nc(C(=O)O)c3ccccc3c2=O)c1C was read as aSyn UTR act -116.4*.
`O=[N+]([O-])c1cc(C(F)(F)F)ccc1NCCOc1ccccc1` gave aSyn UTR act -123.5*.
Nc1n[nH]c(N)c1N=Nc1cccc(C(F)(F)F)c1 was read as aSyn UTR act -65.4*.
CCc1ccc(/C=C/c2c([N+](=O)[O-])c(=O)n(C)c(=O)n2C)cc1 was read as aSyn UTR act -61.7*.
`Cc1cc(-c2ccccc2)nc(N/N=C/c2ccccc2F)n1` gave aSyn UTR act -159.9*.
Screening Cc1cc(C(=O)CSc2ccc(F)cc2)cc(C)c1O returned aSyn UTR act -108.8*.
Screening Cc1c(C)c2ccc(OCC(=O)Nc3cccnc3)c(C)c2oc1=O returned aSyn UTR act -136.6*.
Screening Cc1ccc2nc(-c3ccc(N)cc3)sc2c1 returned aSyn UTR act 90.0.
Screening CCCCCCc1ccc(-c2ncc(N)cn2)cc1 returned aSyn UTR act -67.7*.
COc1ccccc1C(=O)NNC(=S)NC(=O)c1cccs1 was read as aSyn UTR act 73.2.
Cc1ccc(N=Nc2ccc(O)c(/C=N\NC(=O)c3ccc(N)cc3)c2)cc1C was read as aSyn UTR act 58.5.
COc1ccc(-c2ccc(SCC(=O)Nc3cccc(C(C)=O)c3)nn2)cc1OC was read as aSyn UTR act -82.3*.
For COc1cccc2oc3ccc(C#CC4(N)CCCCC4)cc3c(=O)c12 the results were aSyn UTR act -62.3*.
`CCN(c1ccccc1)S(=O)(=O)c1ccc(Oc2ccc(-n3ccnc3)cc2)nc1` gave aSyn UTR act 103.1.
`CC1CN(C(=O)Nc2ccc3snnc3c2)c2ccccc21` (stereo not drawn) gave aSyn UTR act -67.0*.
O=C(NC1=NCCS1)c1ccc(Br)s1 was read as aSyn UTR act -171.1*.
Screening COc1ccc(C2NC(=S)NC3=C2CCCC3=C2SCCS2)cc1 (stereo not drawn) returned aSyn UTR act active.
`COCCNC(=O)c1cc(-c2cccc(OC)c2)on1` gave aSyn UTR act -85.1*.
`CC(C)(O)C#Cc1ccc(C(=O)NCc2ccccc2F)cc1` gave aSyn UTR act -66.1*.
`N/C(=N\OC(=O)c1ccccc1Cl)c1ccncc1` gave aSyn UTR act -106.5*.
Cc1cccc(N/C=C/c2onc(C)c2[N+](=O)[O-])c1 was read as aSyn UTR act -156.1*.
Screening COc1ccc(CNC(=O)c2noc3c2CCCCC3)cc1 returned aSyn UTR act -61.8*.
Screening ClC1(Cl)CC1CSc1nc2ccccc2[nH]1 (stereo not drawn) returned aSyn UTR act -77.2*.
`CCOC(=O)C(CC)(CC)C(=O)/C=C/c1ccc(Br)cc1` gave aSyn UTR act -92.5*.
`O=C(Nc1cccc2cccnc12)c1cc(F)c(F)cc1Cl` gave aSyn UTR act -74.0*.
Screening COc1ccc(-c2cc(=O)c3cc(C)ccc3[nH]2)cc1 returned aSyn UTR act -63.2*.
CC1=CC(C)(C)N=C(Nc2ccc(C)cc2)S1 was read as aSyn UTR act -168.8*.
For O=C(C#Cc1ccccc1)c1ccc([N+](=O)[O-])cc1 the results were aSyn UTR act -95.4*.
`O=C(CSc1ccccc1)Nc1ccc(-c2nc3ccccc3[nH]2)cc1` gave aSyn UTR act -170.9*.
`Cc1ccc(CNc2ccc3c(c2)nc(C)n3C)cc1` gave aSyn UTR act -64.0*.
Screening CN=Cc1cc(-c2ccccc2)sc1O returned aSyn UTR act -99.8*.
Screening COc1ccc2c(=O)c3ccccc3oc2c1 returned aSyn UTR act -146.8*.
Screening CC(C)(C)n1ncc2c(=O)n(CC(=O)NCc3ccccc3Cl)cnc21 returned aSyn UTR act -90.2*.
Screening FC(F)Oc1ccc(NC(=S)N2CCc3ccccc32)cc1 returned aSyn UTR act -132.5*.
Cc1ccsc1/C=C1/SC(N2CCOCC2)=NC1=O was read as aSyn UTR act -79.6*.
For CCN(C(=O)c1ccco1)c1nnc(-c2cccnc2)s1 the results were aSyn UTR act -136.8*.
Screening CCCCCCOc1ccc(/C(N)=N/O)cc1 returned aSyn UTR act -173.1*.
O=C(NCc1ccccc1)c1ccc(-c2ccccc2F)o1 was read as aSyn UTR act -155.1*.
Screening COc1ccc(C(=O)CC(=O)c2ccc(OC)cc2)cc1 returned aSyn UTR act -70.8*.
COc1ccccc1Nc1ncnc2c1cnn2-c1cccc(C)c1 was read as aSyn UTR act -84.4*.
For Cc1cc(C(=O)CSc2nnnn2C)c(C)n1-c1ccc2c(c1)OCCO2 the results were aSyn UTR act -125.5*.
Cc1occc1C(=O)Nc1cccc2ccccc12 was read as aSyn UTR act -172.0*.
Screening Cc1ccc(Oc2nnc(-c3ccc(C)cc3)c3ccccc23)cc1 returned aSyn UTR act -92.7*.
`N/C(=N\OC(=O)c1ccc(Br)cc1)c1ccncc1` gave aSyn UTR act -109.9*.
Cc1nc(S(=O)(=O)N(C)Cc2ccccc2)c(C#N)c(C)c1Cl was read as aSyn UTR act -117.8*.
`O=C(NC(=S)Nc1nc2c(s1)CCCC2)c1ccccc1` gave aSyn UTR act -344.8*.
CC(=O)c1sc(N/N=C2\CC3CC2C(C)C3(C)C)nc1C (stereo not drawn) was read as aSyn UTR act -100.6*.
Screening Cc1cc(C(=O)CN2C(=O)c3ccccc3S2(=O)=O)c(C)n1-c1ccccc1 returned aSyn UTR act 120.1.
CCCCOc1ccc(C(=O)Nc2cccc(C)n2)cc1 was read as aSyn UTR act -67.8*.
`S=C(Nc1ccc2c(c1)OCCO2)Nc1ccc2c(c1)OCO2` gave aSyn UTR act -75.3*.
Screening CC(=O)Nc1ccc(Oc2nc(-c3ccccn3)nc3ccccc23)cc1 returned aSyn UTR act -114.8*.
Screening O=C(NNC(=O)c1ccccc1O)c1ccco1 returned aSyn UTR act -81.6*.
`CCN(/C=N/c1sc2c(c1C#N)CCCCC2)CC` gave aSyn UTR act -141.6*.
For Cc1ccnc(N/C=C/C(=O)c2ccc(Br)cc2)c1 the results were aSyn UTR act -62.4*.
`CCCOc1ccc(-c2cc(C(=O)NCC3CCCO3)c3ccccc3n2)cc1` (stereo not drawn) gave aSyn UTR act -72.7*.
